Test [1] can be described thus: NCI Yeast Anticancer Drug Screen. Data for the rad50 strain (AID 155).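 Note: 0% = growth of vehicle-only cultures of the same strain.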 As to conditions: S. cerevisiae rad50 strain growth inhibition, hits give high values. Summed up:
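Inhibition values express reduced yeast growth in compound-treated cultures relative to vehicle-treated controls.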

Test [2] is described as follows: NCI Yeast Anticancer Drug Screen. Data for the mec2-1 strain (AID 157). The following applies: S. cerevisiae mec2-1 strain, hits give high values. Summed up:
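Growth inhibition is read against vehicle-treated controls after compound exposure of the mec2-1 yeast strain, which is defective in DNA damage repair or cell cycle control.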

Test [3] can be described thus: NCI Yeast Anticancer Drug Screen. Data for the sgs1 mgt1 strain (AID 161).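 Note: 0% = growth of cultures given vehicle only.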 The following applies: S. cerevisiae sgs1 mgt1 strain, hits give high values. The method in brief:
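Growth of a repair-deficient yeast mutant was monitored after compound treatment and expressed as inhibition relative to vehicle-treated cultures.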

Test [4] can be described thus: NCI Yeast Anticancer Drug Screen. Data for the cln2 rad14 strain (AID 165).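 Note: 0% = growth equal to vehicle treated cultures.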 As to conditions: S. cerevisiae cln2 rad14 strain, hits give high values. Summed up: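 Growth inhibition, relative to vehicle-treated controls, is the read-out. The test organism is a yeast strain with defined genetic alterations, cln2 rad14.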
Test [5] in a line: NCI Yeast Anticancer Drug Screen. Data for the bub3 strain (AID 167). The following applies: S. cerevisiae bub3 mutant strain, hits give high values. The method in brief:
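Steps: expose the mutant yeast strain to compound; grow alongside vehicle-treated cultures; measure growth; express inhibition against the vehicle cultures.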

Test [6] in a line: NCI Yeast Anticancer Drug Screen. Data for the mlh1 rad18 strain (AID 175). As to conditions: S. cerevisiae mlh1 rad18 strain growth inhibition, hits give high values. Summed up: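 Cells of a genetically altered yeast strain, deficient in DNA damage repair, were treated with compound. Their growth was then compared with that of vehicle-treated cultures to give inhibition.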
Setting [7] is: at 5.0 µM (retest, dose inferred, filed as 0.5).
Where [8] appears, read: at 50.0 µM (retest, dose inferred, filed as 5.0).

The panel holds about 79,000 compounds, 15% with a hit somewhere; the sample as a whole holds those more often. Values without a mark were called inactive. Activity calls are given as the source filed them. Cut-off read from the data, not from the text of the source: active = growth inhibition above about 70%; inactive = the rest.

`CCOC(=O)C1=NNC(C(=O)c2ccccc2)C1c1ccccc1` (configuration not stated): the growth inhibition was 3% in test [1] (setting [7]); 49% in test [1] (setting [8]); 33.2% in test [1] (at 50.0 µM); 10% in test [2] (setting [7]); 55% in test [2] (setting [8]); 19.6% in test [2] (at 50.0 µM). Besides, the growth inhibition in test [3] (setting [7]) was 20%; in test [3] (setting [8]) it was 83% (active); in test [3] (at 50.0 µM), 81.2% (active); in test [4] (setting [7]), 4%; in test [4] (setting [8]) it was 19%; in test [4] (at 50.0 µM), -20.3%. Further, the growth inhibition is 8% in test [5] (setting [7]); 40% in test [5] (setting [8]); 81.8% (active) in test [5] (at 50.0 µM); 12% in test [6] (setting [7]); 82% (active) in test [6] (setting [8]); 68.8% in test [6] (at 50.0 µM).
In the case of `CC(=O)Nc1c([N+](=O)[O-])cc2c3c(cccc13)C=C2`, the growth inhibition is 3% in test [1] (setting [7]); 77% (active) in test [1] (setting [8]); 24.8% in test [1] (at 50.0 µM); 1% in test [2] (setting [7]); 47% in test [2] (setting [8]); 16.1% in test [2] (at 50.0 µM). For the same compound, the growth inhibition was 6% in test [3] (setting [7]); 56% in test [3] (setting [8]); 9.8% in test [3] (at 50.0 µM); 6% in test [4] (setting [7]); 77% (active) in test [4] (setting [8]); 74.9% (active) in test [4] (at 50.0 µM). Besides, the growth inhibition in test [5] (setting [7]) is 3%; in test [5] (setting [8]), 23%; in test [5] (at 50.0 µM), -17.2%; in test [6] (setting [7]) it was 31%; in test [6] (setting [8]) it was 94% (active); in test [6] (at 50.0 µM) it was 67.8%.
Consider `O=C1c2ccccc2C(O)(c2ccccc2)c2c(Cl)cccc21` (configuration not stated), for which the growth inhibition is -1% in test [1] (setting [7]); 27% in test [1] (setting [8]); 82.6% (active) in test [1] (at 50.0 µM); -6% in test [2] (setting [7]); 26% in test [2] (setting [8]); 90.7% (active) in test [2] (at 50.0 µM). The growth inhibition in test [3] (setting [7]) is 0%; in test [3] (setting [8]) it was 28%; in test [3] (at 50.0 µM), 80.8% (active); in test [4] (setting [7]), 1%; in test [4] (setting [8]), 21%; in test [4] (at 50.0 µM) it was 75.2% (active). Also, the growth inhibition in test [5] (setting [7]) is -5%; in test [5] (setting [8]) it was 14%; in test [5] (at 50.0 µM) it was 80% (active); in test [6] (setting [7]), -12%; in test [6] (setting [8]) it was 41%; in test [6] (at 50.0 µM) it was 96.7% (active).
For `c1ccc(-c2cc(CN3CCOCC3)c(-c3ccccc3)o2)cc1`, the growth inhibition in test [1] (setting [7]) is -1%; in test [1] (setting [8]), 98% (active); in test [1] (at 50.0 µM), 52.8%; in test [2] (setting [7]), -6%; in test [2] (setting [8]), 99% (active); in test [2] (at 50.0 µM) it was 51.9%. Also, the growth inhibition in test [3] (setting [7]) is 3%; in test [3] (setting [8]), 99% (active); in test [3] (at 50.0 µM), 57.9%; in test [4] (setting [7]) it was -6%; in test [4] (setting [8]), 99% (active); in test [4] (at 50.0 µM), 56.4%. In addition, the growth inhibition in test [5] (setting [7]) was 1%; in test [5] (setting [8]), 99% (active); in test [5] (at 50.0 µM), 55.8%; in test [6] (setting [7]) it was -2%; in test [6] (setting [8]), 99% (active); in test [6] (at 50.0 µM), 54.1%.
For `O=C(/C=C/c1ccc(Cl)c(Cl)c1)CCN1CCN(CCC(=O)/C=C/c2ccc(Cl)c(Cl)c2)CC1`, the growth inhibition is 36% in test [1] (setting [7]); 98% (active) in test [1] (setting [8]); 82.7% (active) in test [1] (at 50.0 µM); 38% in test [2] (setting [7]); 99% (active) in test [2] (setting [8]); 85.5% (active) in test [2] (at 50.0 µM). Also, the growth inhibition in test [3] (setting [7]) is 11%; in test [3] (setting [8]), 99% (active); in test [3] (at 50.0 µM), 88.1% (active); in test [4] (setting [7]) it was 16%; in test [4] (setting [8]), 99% (active); in test [4] (at 50.0 µM), 86.3% (active). Besides, the growth inhibition in test [5] (setting [7]) was 14%; in test [5] (setting [8]), 98% (active); in test [5] (at 50.0 µM), 82% (active); in test [6] (setting [7]), 44%; in test [6] (setting [8]) it was 98% (active); in test [6] (at 50.0 µM), 86.5% (active).
For `O=C(OC1CC2CC1C1CC=CC21)c1ccccc1` (configuration not stated), the growth inhibition was -3% in test [1] (setting [7]); -3% in test [1] (setting [8]); -5.55% in test [1] (at 50.0 µM); -6% in test [2] (setting [7]); 2% in test [2] (setting [8]); 10.9% in test [2] (at 50.0 µM). Besides, the growth inhibition in test [3] (setting [7]) is -8%; in test [3] (setting [8]), 1%; in test [3] (at 50.0 µM), -3.8%; in test [4] (setting [7]), -5%; in test [4] (setting [8]), -24%; in test [4] (at 50.0 µM), -4.4%. Moreover, the growth inhibition in test [5] (setting [7]) was 46%; in test [5] (setting [8]), 68%; in test [5] (at 50.0 µM), 21.9%; in test [6] (setting [7]) it was -5%; in test [6] (setting [8]), -3%; in test [6] (at 50.0 µM), -3.95%.
Turning to `Cc1cc2ccccc2c[n+]1Cc1ccc2ccccc2n1`, the growth inhibition in test [1] (setting [7]) is -6%; in test [1] (setting [8]) it was -1%; in test [1] (at 50.0 µM), 53.6%; in test [2] (setting [7]) it was 9%; in test [2] (setting [8]) it was 45%; in test [2] (at 50.0 µM) it was 29.4%. Moreover, the growth inhibition in test [3] (setting [7]) is -13%; in test [3] (setting [8]) it was 12%; in test [3] (at 50.0 µM), 65.4%; in test [4] (setting [7]), -8%; in test [4] (setting [8]) it was -24%; in test [4] (at 50.0 µM) it was 21.6%. Further, the growth inhibition in test [5] (setting [7]) is -5%; in test [5] (setting [8]), 23%; in test [5] (at 50.0 µM) it was 49.3%; in test [6] (setting [7]), 1%; in test [6] (setting [8]) it was 41%; in test [6] (at 50.0 µM), 69.3%.
On to `CC(C)(C)OC(=O)Nc1cccc(Cl)c1`, for which the growth inhibition in test [1] (setting [7]) is 11%; in test [1] (setting [8]) it was 71% (active); in test [1] (at 50.0 µM) it was 73.2% (active); in test [2] (setting [7]), -4%; in test [2] (setting [8]), 12%; in test [2] (at 50.0 µM) it was 14.8%. In addition, the growth inhibition was -1% in test [3] (setting [7]); 7% in test [3] (setting [8]); 55.7% in test [3] (at 50.0 µM); -2% in test [4] (setting [7]); -20% in test [4] (setting [8]); 2.9% in test [4] (at 50.0 µM). The growth inhibition in test [5] (setting [7]) was 46%; in test [5] (setting [8]), -2%; in test [5] (at 50.0 µM) it was 10.2%; in test [6] (setting [7]), 4%; in test [6] (setting [8]), 33%; in test [6] (at 50.0 µM), 80.5% (active).
As for `O=C(/C=C/c1cccc([N+](=O)[O-])c1)CCl`, the growth inhibition in test [1] (setting [7]) was 1%; in test [1] (setting [8]), 98% (active); in test [1] (at 50.0 µM), 99.3% (active); in test [2] (setting [7]), -20%; in test [2] (setting [8]), 99% (active); in test [2] (at 50.0 µM), 99.6% (active). In addition, the growth inhibition was 13% in test [3] (setting [7]); 99% (active) in test [3] (setting [8]); 99.2% (active) in test [3] (at 50.0 µM); -22% in test [4] (setting [7]); 98% (active) in test [4] (setting [8]); 98.9% (active) in test [4] (at 50.0 µM). In addition, the growth inhibition in test [5] (setting [7]) is 14%; in test [5] (setting [8]), 98% (active); in test [5] (at 50.0 µM) it was 99.5% (active); in test [6] (setting [7]), -32%; in test [6] (setting [8]), 98% (active); in test [6] (at 50.0 µM), 99.3% (active).

The record behind these values is PubChem BioAssay (NCI).
